Most compounds without a hit are left out; they make up all but 6.2% or so of the library.
KB-V1 MDR tox: kills drug-selected multidrug resistant KB-V1 cells; KB-V1 MDR cells viability, CellTiter-Glo, 72 h; Potency, µM (titrated, usually from 46.1 µM), actives largely listed as cytotoxic; hit rate 3.4% among 400,000; AID 1347076; also: % is scaled to controls: 0 for no effect and ±100 for the full control effect; nearly all actives have a fitted effect of over 60% in size
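Cytotoxicity toward P-gp-expressing KB-V1 cells was determined as loss of CellTiter-Glo luminescence after 72 h at 37 degrees C. Compounds were tested in quantitative HTS format across a concentration range, with curves fitted to normalized data.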
KB-3-1 tox: KB-3-1 parental cell cytotoxicity | Potency, µM (series often up to 46.1 µM), usual class: cytotoxic | hit rate 1.4% among 400,000 | KB-3-1 viability, CellTiter-Glo ATP luminescence, 72 h; also: % is scaled to controls: 0 for no effect and ±100 for the full control effect; nearly all actives have a fitted effect of over 60% in size
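Parental KB-3-1 adenocarcinoma cells in phenol-red-free DMEM with 10% FBS were pin-treated with compounds at several concentrations, incubated 72 h at 37 °C, and viability read by CellTiter-Glo luminescence; concentration-effect curves were fitted after normalization.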
HT1080 IDH1KD tx: HT-1080 IDH1 knockdown cell toxicity (counter line); HT-1080 IDH1 knockdown viability, ATP luminescence, 48 h; Potency, µM (titrated, usually from 46.1 µM), for inactives: at the highest dose activity, negative = toxicity, most hits filed as cytotoxic; hit rate 2% among 360,000; AID 686971;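 also: 0% = DMSO wells and -100% = cell-free medium wells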
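HT-1080-IDH1KD cells (IDH1 knocked down), 750/well in RPMI with 5% FBS, treated with compound 48 h at 37 degrees C. Viability by CellTiter-Glo luminescence, normalised to DMSO and no-cell wells; concentration-response curves classed.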
S2 tox: viability counter-screen for ATXN expression inhibitors | S2 cells (HEK-293 line with an ATXN2-luciferase reporter) viability, CellTiter-Fluor protease fluorescence, 24 h | Potency, µM (titrated, usually from 56.7 µM), hits mostly cytotoxic | hit rate 0.49% among 400,000 | AID 651635; also: nearly all actives have a fitted effect of over 40% in size
ATXN2 expr inh: reduces ATXN2 reporter expression in HEK-293 cells; HEK-293 ATXN2-luciferase reporter, luminescence, 24 h; Potency, µM (doses to about 57 µM), inactives show at the highest dose activity change, negative = inhibition, hits mostly inhibitors; hit rate 0.72% among 360,000; also: % is scaled to controls: 0 for no effect and ±100 for the full control effect; nearly all actives have a fitted effect of over 55% in size
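qHTS (up to 57 uM final) was run with 24 h compound exposure of reporter cells at 37 °C. Each well was multiplexed: SteadyGlo luminescence measured ATXN2-luciferase expression after a fluorogenic Gly-Phe-AFC viability readout (25 uM final).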
HT1080NT lethal: kills 2HG-producing HT-1080-NT fibrosarcoma cells; HT-1080-NT fibrosarcoma viability, CellTiter-Glo ATP luminescence, 48 h; Potency, µM (top dose mostly 46.1 µM), without a hit: top-dose activity, negative = less viability, actives largely listed as cytotoxic; hit rate 1.6% among 360,000; AID 686970;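 also: NT is the 2HG producing partner of a matched IDH1 knockdown line; 0% = DMSO-treated cells and -100% = media-only wells without cells; nearly all actives have a fitted effect of over 55% in size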
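Compounds were tested in concentration-response format on HT-1080-NT cells for 48 hours at 37 degrees C. Cell viability came from CellTiter-Glo luminescence; curves were classified by r2, response magnitude and activity.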
The depositor's hits bear a star; i = inactive; ? = inconclusive; . = no result shown. Calls follow the shape of the dose curve; as a rule, active = well fitted curve in the direction sought with a large enough effect; inconclusive = small, poorly fitted or top-dose-only effect, or another doubt; inactive = no such curve, though single readings can be large; an effect the other way counts as inactive or inconclusive. Potency is read from the fitted curve at half-maximal effect.

SMILES	KB-V1 MDR tox	KB-3-1 tox	HT1080 IDH1KD tx	S2 tox	ATXN2 expr inh	HT1080NT lethal
COc1ccc(-c2c[n+]3c(n2-c2ccccc2)CCCCC3)cc1	i	9.2µM*	?	i	-33%	?
CCC(C)NC(=O)c1cccc(NC(=O)c2nsc3ccccc23)c1 (stereo not given)	i	i	.	?	10%	.
CCCCCOc1ccc(/C=C/C(=O)Nc2sc(C(C)=O)c(C)c2C(=O)OCC)cc1OC	?	i	.	?	1%	.
CC(C)N(c1ccccc1)c1ccc(NC(=O)CCl)cc1	?	i	?	27µM*	?	?
O=C(CN1CCCc2ccccc21)N/N=C/c1ccc(F)cc1F	i	i	-14%	i	12%	6%
COC(=O)c1ccc(NC(C)=O)cc1OC	.	.	.	i	2%	.
CC(=O)C(=Cc1ccc(Cl)cc1)C(=O)c1ccccc1	?	?	?	28µM*	?	?
Cc1ccc(S(=O)(=O)Nc2ccccc2C=Nc2cccc(C)c2C)cc1	i	i	-21%	i	2%	-13%
O=C(/C=C/c1cccnc1)Nc1cccc([S+](=O)([O-])Nc2ccccc2F)c1	i	i	.	.	.	.
CCOC(=O)C(C)n1nc(C)c2sc3ccccc3c2c1=O (stereo not given)	21µM*	i	6%	i	-2%	11%
COc1[nH]c(/N=C/c2ccco2)c(C#N)c1C#N	i	?	.	.	.	.
CCN1/C(=C/c2cccc[n+]2C)Sc2ccc(OC)cc21	i	?	?	i	.	?
COC(=O)c1ccccc1NC(=O)N1CCC(n2c(C)nc3cccnc32)CC1	i	i	.	i	0%	.
COc1cc(Cl)c(C)cc1NC(=O)c1cc(S(=O)(=O)N2CCCC2)ccc1F	i	i	.	i	7%	.
O=[N+]([O-])c1cccc(/C=N/Nc2ccccn2)c1	i	i	14%	i	26%	17%
COc1ccc(-c2cn3nc(N4CCC(C(=O)Nc5ccc(C)cc5)CC4)sc3n2)cc1	i	i	.	.	.	.
O=C(c1ccccc1)c1ccccc1N1C(=O)C=CC1=O	i	i	?	.	?	16µM*
Clc1ccccc1-c1nc2nc3ccccc3nc2n1-c1ccc2c(c1)OCO2	9.2µM*	i	0%	?	-8%	4%
Fc1ccc(-c2csc(Nc3ccccn3)n2)c(F)c1	?	18µM*	?	i	50%	?
O=C(O)c1ccc(Cl)cc1Nc1nc2cc(Cl)ccc2o1	16µM*	16µM*	-3%	i	7%	-11%
Cc1ccc2cccnc2c1NC(=S)NC(=O)c1ccccc1	15µM*	i	?	i	1%	11µM*
Cc1ccc(NC(=O)c2cccc(S(=O)(=O)N(C)c3ccccc3)c2)cc1S(=O)(=O)N1CCOCC1	5.2µM*	?	-15%	i	-33%	-4%
CCCCCCCNC(=O)C1(CC2CC(c3ccc(Cl)cc3)=NO2)CCN(C(=O)Cc2ccc(F)cc2)CC1 (stereo not given)	i	i	0%	i	0%	0%
Cc1cccc(N(Cc2ccccc2)C(=O)CCl)c1	?	i	1.3µM*	0.53µM*	0.75µM*	1.5µM*
CCOC(=O)C1CCCN(C(=O)c2cccc(NC(=O)c3nsc4ccccc34)c2)C1 (stereo not given)	i	i	.	i	5%	.
SMILES	KB-V1 MDR tox	KB-3-1 tox	HT1080 IDH1KD tx	S2 tox	ATXN2 expr inh	HT1080NT lethal
CCCCCCCCCCCCCCCCCC(=O)OCCO	.	.	.	i	.	.
CN(C(=O)c1cccc(Nc2ccc(-c3ccc4c(c3)OCCO4)nn2)c1)C1CCCCC1	?	?	15µM*	?	?	?
O=C1/C(=C/c2ccncc2)CCC/C1=C\c1ccncc1	?	7.3µM*	4.1µM*	?	14µM*	4.6µM*
CN(C)CCN=Cc1c(O)n(Cc2ccccc2)c(=O)c2ccccc12	?	i	-12%	.	-5%	-4%
O=C(C[n+]1cccc2cccc(O)c21)c1ccc(F)cc1	i	i	.	.	.	.
CC1(C)CC(=O)C2=C(C1)NC1=C(C(=O)c3ccccc31)C2c1ccccc1 (stereo not given)	16µM*	?	-18%	?	3%	-5%
COC(=O)c1cc(-c2ccc(OC)c(OC)c2)n[nH]1	i	i	11%	?	13%	14%
Cc1nc(Sc2nnnn2C)c2c3c(sc2n1)CCC3	6.5µM*	3.3µM*	5.2µM*	i	20%	3.3µM*
Cc1cccc(/C(N)=N/OC(=O)c2ccoc2C)c1	?	?	16µM*	i	25%	?
Cn1cc(-c2cnn3c(N)c(Br)c([C@H]4CCCNC4)nc23)cn1	.	.	.	.	0.39µM*	.
Cc1nn(C(=O)c2cccc(Cl)c2)c(C)c1S(=O)(=O)N1CCOCC1	i	i	.	i	2%	.
COc1cccc(-c2nnc3sc(-c4ccco4)nn23)c1	i	i	1%	i	37%	5%
CCCN1CCN(CCCNC(=O)c2cc3c(s2)-c2ccccc2OC3)CC1	?	i	?	i	?	23µM*
CCN1C(=O)/C(=C/c2cccs2)SC1=Nc1ccc(OC)cc1	i	i	12%	?	-6%	10%
COc1ccc(-n2cnc3sc4c(c3c2=O)CCCC4)cc1	16µM*	i	-17%	i	4%	1%
O=C(N/N=C/c1ccco1)C1CC1c1ccccc1 (stereo not given)	?	i	-1%	i	11%	10%
COc1cccc(OC)c1-c1nn2c(-c3ccccc3Cl)nnc2s1	9.2µM*	i	-9%	i	-9%	-2%
Cc1cccc(CSc2ccc3nnc(CCNS(=O)(=O)c4ccccc4)n3n2)c1	i	i	.	.	.	.
Cc1ccc(C(=O)N2CCn3c4c(c5cc(C)ccc53)CCCC42)cc1 (stereo not given)	i	i	.	i	-26%	.

Assay outcomes from PubChem.
